# Laboratory results: the supplement of paper PMC10849652
# Of roughly 7,900 targets only a part is listed; those with a hit were picked by preference. About 0.6% of all pairs of compound and target were hits. Values without a mark were called inactive.
# Experiments:
# Assay in all cases: log2 fold change, soluble protein after heating vs DMSO (PISA); higher = thermal stabilisation; K562 cells, 10 uM, 30 min; active = over 0.2 and 3.5 SD of the protein, either way, in both replicates (recomputed)
# IRAK-1-4 Inhibitor I = compound: C1COCCN1CCN2C3=CC=CC=C3N=C2NC(=O)C4=CC(=CC=C4)[N+](=O)[O-] [IRAK-1-4 Inhibitor I]
# Outline: (§1)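 K562 cells (2×10^6 cells/mL) were treated with 10 μM compound for 30 min, and aliquots were heated for 3 min over 48°C-58°C. Pooled aliquots were extracted in PBS with 0.5% NP-40 at 4°C, and the supernatant after 21,000xg for 90 min was measured by TMTpro 16plex LC-MS/MS with channel sums equalised. Reported thermal stability, relative to control samples and from duplicates, is a log2 fold change.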
# ibrutinib = compound: C=CC(=O)N1CCC[C@@H](n2nc(-c3ccc(Oc4ccccc4)cc3)c3c(N)ncnc32)C1 [ibrutinib]
# Outline: as §1
# [1] = compound: CC(=O)c1cnc2ccc(-c3cc(Cl)c(O)c(Cl)c3)nc2c1N[C@H]1CC[C@H](CN(C)C)CC1
# Outline: as §1
# ralimetinib = compound: CC(C)(C)Cn1c(N)nc2ccc(-c3[nH]c(C(C)(C)C)nc3-c3ccc(F)cc3)nc21 [ralimetinib]
# Outline: as §1
# [2] = compound: CC(C)C1=C2N=C(C=C(N2N=C1)NCC3=CC=CC=C3)NCCCCCCN
# Outline: as §1
# [3] = compound: CC(C)C[C@@H](C=O)NC(=O)[C@H](CC(C)C)NC(=O)[C@H](CC(C)C)NC(=O)OCc1ccccc1
# Outline: as §1
# pinometostat = compound: CC(C)N(C[C@H]1O[C@@H](n2cnc3c(N)ncnc32)[C@H](O)[C@@H]1O)[C@H]1C[C@@H](CCc2nc3cc(C(C)(C)C)ccc3[nH]2)C1 [pinometostat]
# Outline: as §1
# [4] = compound: CC(C)(O)CC(=O)NCCn1ccc2ncnc(Nc3ccc(Oc4cccc(C(F)(F)F)c4)c(Cl)c3)c21
# Outline: as §1
# [5] = compound: CC1=C(C(CC(=O)N1)C2=CC=C(C=C2)C(F)(F)F)C(=O)NC3=C(C=C4C(=C3)C=NN4)F
# Outline: as §1
# [6] = compound: CC1=C(C2=C(C=C1)C(=O)C3=CC=CC=C3N2CCCN)C
# Outline: as §1
# Chain of UniProt Q9NYL2 (Q9NYL2 whole entry, looked up): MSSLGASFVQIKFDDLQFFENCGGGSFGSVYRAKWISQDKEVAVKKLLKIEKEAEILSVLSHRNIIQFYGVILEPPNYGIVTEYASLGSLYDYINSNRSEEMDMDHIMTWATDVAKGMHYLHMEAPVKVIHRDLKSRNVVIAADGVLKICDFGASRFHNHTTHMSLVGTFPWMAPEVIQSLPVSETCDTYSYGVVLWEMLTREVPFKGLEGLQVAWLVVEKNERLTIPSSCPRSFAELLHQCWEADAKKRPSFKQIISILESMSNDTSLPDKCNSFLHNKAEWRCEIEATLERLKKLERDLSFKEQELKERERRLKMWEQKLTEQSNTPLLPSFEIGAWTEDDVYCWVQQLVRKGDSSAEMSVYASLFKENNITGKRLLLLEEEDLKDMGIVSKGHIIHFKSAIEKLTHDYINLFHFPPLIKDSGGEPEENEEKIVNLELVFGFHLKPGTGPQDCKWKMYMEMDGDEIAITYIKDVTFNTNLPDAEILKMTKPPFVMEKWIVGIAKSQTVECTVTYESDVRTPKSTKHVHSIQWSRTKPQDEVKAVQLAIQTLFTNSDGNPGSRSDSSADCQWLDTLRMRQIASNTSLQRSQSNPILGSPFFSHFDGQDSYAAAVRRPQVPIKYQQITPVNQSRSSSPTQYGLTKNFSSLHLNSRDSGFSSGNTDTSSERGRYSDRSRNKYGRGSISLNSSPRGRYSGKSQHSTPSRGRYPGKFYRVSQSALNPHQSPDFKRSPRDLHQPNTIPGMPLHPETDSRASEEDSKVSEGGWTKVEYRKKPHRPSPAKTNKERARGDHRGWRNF
# Chain of UniProt P17936 (P17936 whole entry, looked up): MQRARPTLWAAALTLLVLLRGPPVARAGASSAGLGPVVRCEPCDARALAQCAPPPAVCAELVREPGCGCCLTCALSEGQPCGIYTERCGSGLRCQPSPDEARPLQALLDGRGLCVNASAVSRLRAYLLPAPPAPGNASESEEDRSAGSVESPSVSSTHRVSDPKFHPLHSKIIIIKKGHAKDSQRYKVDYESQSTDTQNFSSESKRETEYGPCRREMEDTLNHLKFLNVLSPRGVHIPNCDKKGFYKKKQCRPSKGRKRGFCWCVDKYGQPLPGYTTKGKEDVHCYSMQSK
# Chain of UniProt Q9NUN5 (Q9NUN5 whole entry, looked up): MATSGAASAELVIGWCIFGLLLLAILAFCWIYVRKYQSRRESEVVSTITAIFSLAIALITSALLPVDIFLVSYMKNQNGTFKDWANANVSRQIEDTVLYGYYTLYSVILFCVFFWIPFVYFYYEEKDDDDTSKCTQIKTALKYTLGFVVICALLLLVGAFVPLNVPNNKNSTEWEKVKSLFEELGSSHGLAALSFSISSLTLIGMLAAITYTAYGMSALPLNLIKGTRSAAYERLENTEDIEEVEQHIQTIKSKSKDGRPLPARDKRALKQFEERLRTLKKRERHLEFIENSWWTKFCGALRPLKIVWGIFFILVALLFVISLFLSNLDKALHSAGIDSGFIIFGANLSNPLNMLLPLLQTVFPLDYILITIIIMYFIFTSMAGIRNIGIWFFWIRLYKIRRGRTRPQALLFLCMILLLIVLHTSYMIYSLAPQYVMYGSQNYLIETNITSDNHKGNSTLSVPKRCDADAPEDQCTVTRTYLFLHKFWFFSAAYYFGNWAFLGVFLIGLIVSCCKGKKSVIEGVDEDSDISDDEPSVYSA
# Chain of UniProt Q6UWB1 (Q6UWB1 whole entry, looked up): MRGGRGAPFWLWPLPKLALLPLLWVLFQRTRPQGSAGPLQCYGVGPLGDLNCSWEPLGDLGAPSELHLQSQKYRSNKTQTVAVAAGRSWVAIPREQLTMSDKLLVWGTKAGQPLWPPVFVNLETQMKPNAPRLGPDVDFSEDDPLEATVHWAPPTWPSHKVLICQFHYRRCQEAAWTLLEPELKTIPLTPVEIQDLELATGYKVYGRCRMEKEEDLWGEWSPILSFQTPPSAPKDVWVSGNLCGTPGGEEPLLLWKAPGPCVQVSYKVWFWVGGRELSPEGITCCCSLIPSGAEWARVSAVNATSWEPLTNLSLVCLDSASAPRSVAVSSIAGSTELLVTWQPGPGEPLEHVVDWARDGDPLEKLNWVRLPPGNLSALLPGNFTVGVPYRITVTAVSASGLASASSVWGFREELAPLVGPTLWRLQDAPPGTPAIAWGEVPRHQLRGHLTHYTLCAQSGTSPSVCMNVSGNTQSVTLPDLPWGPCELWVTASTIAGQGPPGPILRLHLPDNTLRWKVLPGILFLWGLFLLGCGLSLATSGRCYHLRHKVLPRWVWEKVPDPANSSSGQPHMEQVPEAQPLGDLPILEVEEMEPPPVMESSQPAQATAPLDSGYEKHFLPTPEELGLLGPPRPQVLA
# Chain of UniProt Q6NUT3 (Q6NUT3 whole entry, looked up): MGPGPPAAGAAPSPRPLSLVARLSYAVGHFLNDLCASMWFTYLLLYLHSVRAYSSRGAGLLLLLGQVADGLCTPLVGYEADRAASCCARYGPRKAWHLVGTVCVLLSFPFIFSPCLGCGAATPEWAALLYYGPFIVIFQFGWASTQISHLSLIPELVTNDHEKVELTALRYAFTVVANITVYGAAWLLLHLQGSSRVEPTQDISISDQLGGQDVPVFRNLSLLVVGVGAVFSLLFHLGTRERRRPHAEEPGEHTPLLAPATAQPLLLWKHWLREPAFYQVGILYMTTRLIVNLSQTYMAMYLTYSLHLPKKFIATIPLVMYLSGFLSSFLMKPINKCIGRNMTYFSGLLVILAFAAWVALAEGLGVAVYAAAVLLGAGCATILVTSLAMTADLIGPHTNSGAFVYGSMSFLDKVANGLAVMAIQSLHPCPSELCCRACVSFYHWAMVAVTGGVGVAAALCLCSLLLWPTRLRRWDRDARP
# Chain of UniProt Q9H3F6 (Q9H3F6 whole entry, looked up): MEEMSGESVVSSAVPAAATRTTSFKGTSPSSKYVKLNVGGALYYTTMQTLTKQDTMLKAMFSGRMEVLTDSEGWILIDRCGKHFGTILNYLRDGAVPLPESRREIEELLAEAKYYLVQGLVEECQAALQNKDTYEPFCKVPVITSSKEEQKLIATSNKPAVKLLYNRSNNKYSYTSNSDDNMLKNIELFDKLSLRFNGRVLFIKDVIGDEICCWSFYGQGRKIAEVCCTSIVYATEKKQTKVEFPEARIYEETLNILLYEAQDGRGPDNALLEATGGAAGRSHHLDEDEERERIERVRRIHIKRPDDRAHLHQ
# Chain of UniProt P08514 (P08514 whole entry, looked up): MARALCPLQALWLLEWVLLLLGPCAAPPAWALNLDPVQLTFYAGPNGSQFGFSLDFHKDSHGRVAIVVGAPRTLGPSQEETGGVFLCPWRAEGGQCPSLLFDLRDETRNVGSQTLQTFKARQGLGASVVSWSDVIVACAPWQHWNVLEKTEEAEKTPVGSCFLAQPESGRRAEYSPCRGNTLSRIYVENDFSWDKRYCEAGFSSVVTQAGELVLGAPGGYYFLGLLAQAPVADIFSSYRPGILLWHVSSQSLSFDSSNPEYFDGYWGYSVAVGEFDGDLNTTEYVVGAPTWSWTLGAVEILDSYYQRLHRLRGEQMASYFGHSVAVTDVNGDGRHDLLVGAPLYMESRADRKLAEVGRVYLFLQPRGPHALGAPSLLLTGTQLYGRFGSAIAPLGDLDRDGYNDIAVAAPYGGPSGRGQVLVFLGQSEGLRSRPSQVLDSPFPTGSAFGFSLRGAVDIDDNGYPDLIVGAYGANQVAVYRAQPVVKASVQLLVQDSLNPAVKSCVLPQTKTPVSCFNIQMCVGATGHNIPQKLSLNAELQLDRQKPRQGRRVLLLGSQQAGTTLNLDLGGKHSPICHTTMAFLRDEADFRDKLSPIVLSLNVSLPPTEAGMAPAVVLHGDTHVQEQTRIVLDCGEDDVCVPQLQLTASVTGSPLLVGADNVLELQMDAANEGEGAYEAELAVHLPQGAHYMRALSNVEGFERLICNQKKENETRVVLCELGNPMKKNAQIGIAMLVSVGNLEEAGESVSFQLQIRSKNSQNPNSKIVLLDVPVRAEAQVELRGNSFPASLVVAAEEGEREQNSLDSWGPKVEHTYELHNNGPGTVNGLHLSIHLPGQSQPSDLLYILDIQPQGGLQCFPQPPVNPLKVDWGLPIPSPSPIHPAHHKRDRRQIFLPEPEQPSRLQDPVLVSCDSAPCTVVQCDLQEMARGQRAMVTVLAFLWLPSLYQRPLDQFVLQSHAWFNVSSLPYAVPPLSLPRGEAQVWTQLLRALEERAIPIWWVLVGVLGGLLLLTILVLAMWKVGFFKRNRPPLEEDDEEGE
# Chain of UniProt Q9BQD3 (Q9BQD3 whole entry, looked up): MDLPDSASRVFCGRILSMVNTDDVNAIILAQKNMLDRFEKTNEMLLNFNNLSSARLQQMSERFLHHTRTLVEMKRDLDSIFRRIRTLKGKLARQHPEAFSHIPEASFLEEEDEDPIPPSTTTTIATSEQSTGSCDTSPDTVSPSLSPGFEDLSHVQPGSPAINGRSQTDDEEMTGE
# Chain of UniProt O94889 (O94889 whole entry, looked up): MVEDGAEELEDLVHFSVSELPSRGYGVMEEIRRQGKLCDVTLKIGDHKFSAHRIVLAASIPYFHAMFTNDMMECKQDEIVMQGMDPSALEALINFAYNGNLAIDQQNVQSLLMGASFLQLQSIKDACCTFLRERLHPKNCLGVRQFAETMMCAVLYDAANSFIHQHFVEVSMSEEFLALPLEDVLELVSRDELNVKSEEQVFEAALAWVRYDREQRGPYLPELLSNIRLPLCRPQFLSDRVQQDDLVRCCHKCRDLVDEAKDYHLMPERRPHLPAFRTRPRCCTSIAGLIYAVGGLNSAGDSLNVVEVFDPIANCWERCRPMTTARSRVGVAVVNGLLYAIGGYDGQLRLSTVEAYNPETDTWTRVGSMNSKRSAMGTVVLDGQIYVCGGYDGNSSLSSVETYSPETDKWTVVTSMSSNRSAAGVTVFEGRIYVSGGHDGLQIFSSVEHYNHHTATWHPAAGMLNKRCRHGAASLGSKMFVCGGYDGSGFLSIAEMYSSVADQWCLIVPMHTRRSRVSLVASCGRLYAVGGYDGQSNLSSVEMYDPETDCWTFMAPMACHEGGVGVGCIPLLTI
# Chain of UniProt Q9BRT3 (Q9BRT3 whole entry, looked up): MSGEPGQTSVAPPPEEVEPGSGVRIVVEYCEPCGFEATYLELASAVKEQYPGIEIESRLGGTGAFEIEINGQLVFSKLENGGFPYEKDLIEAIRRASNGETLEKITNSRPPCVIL
Target,log2 fold change (IRAK-1-4 Inhibitor I),log2 fold change (ibrutinib),log2 fold change [1],log2 fold change (ralimetinib),log2 fold change [2],log2 fold change [3],log2 fold change (pinometostat),log2 fold change [4],log2 fold change [5],log2 fold change [6]
MBLAC1 (UniProt A4D2B0),0.371,-0.03,0.001,-0.074,0.126,-0.011,-0.163,,,
MELK (UniProt Q14680),0.021,0.032,-0.84 (active),,0.092,,0.013,-0.085,0.337,0.011
LAMP2 isoform 2 (UniProt P13473),0.127,-0.007,0.012,,-0.713 (active),,-0.026,0.115,0.03,-0.078
KIZ (UniProt Q2M2Z5),-0.075,,0.039,0.06,,-0.107,0.099,,,
MFSD5 isoform 2 (UniProt Q6N075),-0.068,-0.016,-0.007,0.019,-0.053,0.003,0.049,-0.017,0.039,-0.061
MIEN1 (UniProt Q9BRT3),0.105,-0.029,-0.051,-0.075,0.074,-0.036,0.019,-0.091,0.004,0.045
IL27RA (UniProt Q6UWB1),-0.189,0.077,0.011,0.058,0.139,-0.167,0.043,0.005,0.1,0.012
ITGA2B (UniProt P08514),-0.045,,-0.045,0.054,0.462,0.026,-0.064,-0.172,0.099,-0.121
KCTD10 (UniProt Q9H3F6),0.01,0.024,-0.037,-0.049,0.277 (active),-0.02,-0.021,0.043,-0.017,-0.034
KIF13A isoform 4 (UniProt Q9H1H9),,,0.123,,,,,,,
LSR (UniProt M0QZL9),,,,,,,,0.057,,
LRRCC1 (UniProt Q9C099),,,0.047,0.043,,0.237,,,,0.109
MED29 (UniProt Q9NX70),,,-0.215,,-0.038,,,,-0.08,
MFSD12 isoform 3 (UniProt Q6NUT3),,,-0.002,,-0.474 (active),,,,,-0.066
IPP (UniProt Q9Y573),,0.041,-0.084,,,,,,,
ING5 (UniProt Q8WYH8),0.101,,,,-0.395,,0.097,,,0.03
LAPTM4B (UniProt Q86VI4),,0.019,,,0.141,,,,,
IKZF1 isoform 2 (UniProt Q13422),,0.252,,0.152,0.031,0.159,,,-0.041,0.418 (active)
MAPRE3 isoform 2 (UniProt Q9UPY8),-0.384,,-0.139,,,,-0.101,,0.029,0.109
LYN isoform 2 (UniProt P07948),0.04,,-0.246,,-0.078,,0.147,0.002,-0.113,
KXD1 (UniProt Q9BQD3),,0.092,-0.073,-0.053,-0.181,0.041,,0.034,,0.057
MFAP3 (UniProt P55082),,-0.027,-0.067,,,,,-0.165,,-0.111
LOX (UniProt P28300),,0.074,,,-0.218,,,,0.144,
MAPK7 (UniProt Q13164),-0.033,,1.41 (active),,,,0.105,0.008,,

Target,log2 fold change (IRAK-1-4 Inhibitor I),log2 fold change (ibrutinib),log2 fold change [1],log2 fold change (ralimetinib),log2 fold change [2],log2 fold change [3],log2 fold change (pinometostat),log2 fold change [4],log2 fold change [5],log2 fold change [6]
LPIN3 isoform 2 (UniProt Q9BQK8),,-0.041,-0.164,-0.024,0.027,0.073,,-0.14,-0.019,0.099
IP6K1 (UniProt Q92551),,0.05,-0.154,-0.159,-0.667 (active),0.069,,-0.295,,0.095
MAP4 isoform 5 (UniProt P27816),,0.076,0.142,-0.019,0.083,0.014,,0.052,0.298,
MAP4K4 isoform 6 (UniProt O95819),,,,,,,,,-0.033,0.143
MARCHF3 (UniProt Q86UD3),,0.073,,,,,,-0.133,-0.058,
KMT2C isoform 3 (UniProt Q8NEZ4),,0.007,-0.02,0.074,-0.06,0.191,,-0.044,0.002,0.049
LSR isoform 3 (UniProt Q86X29),,,,,,,,,,-0.106
MAGED1 isoform 2 (UniProt Q9Y5V3),,,0.03,,0,,,-0.136,0.019,
ITM2C (UniProt Q9NQX7),,-0.069,-0.07,-0.063,-0.445 (active),0.036,,-0.186,-0.368,
LMBRD1 (UniProt Q9NUN5),,0.036,0.026,0.088,-0.708 (active),-0.022,,-0.059,0.088,-0.086
IGFBP3 isoform 2 (UniProt P17936),0.115,,0.097,,,,-0.004,0.196,,-0.095
LEPROT (UniProt O15243),,,-0.037,,-0.777 (active),,,0.142,,0.092
KIF21A (UniProt H0YI78),,,,0.366,-0.158,0.012,,,,
LMNA isoform 2 (UniProt P02545),,,,,,,,,,-0.128
LRRFIP1 isoform 4 (UniProt Q32MZ4),-0.06,,0.163,,0.031,,-0.019,-0.019,,
IGFBP6 (UniProt P24592),,,-0.02,-0.049,,0.097,,,,
ITPRID2 (UniProt P28290),0.004,,,-0.025,-0.686 (active),0.063,0.03,0.238,,
MAML1 (UniProt Q92585),0.117,,,0.013,0.016,-0.043,-0.133,0.02,,
MAP3K20 isoform 2 (UniProt Q9NYL2),-0.164,,-0.126,,0.089,,-0.021,0.078,0.01,-0.071
MCOLN3 (UniProt Q8TDD5),,-0.17,,-0.057,0.019,0.029,,,0.03,0.08
MFSD1 isoform 6 (UniProt Q9H3U5),,0.017,0.025,-0.172,-0.427 (active),0.043,,0.055,0.017,0.08
MAPK11 (UniProt Q15759),-0.22,,,1.47 (active),-0.853,-0.091,-0.111,,,0.103
IKZF1 (UniProt R9R4D9),-0.1,,,,,,-0.103,,,0.385
KLHL18 (UniProt O94889),,0.082,0.104,0.055,-0.117,-0.111,,0.006,0.026,0.088
